According to PubChem BioAssay:
Active and inactive are the calls of the source.

Columns and labels:
Albumin (Bos taurus) = Albumin (Bos taurus) (UniProt P02769); test: bovine serum albumin binders on microarray, profiling panel, artefact control for SMM control protein annotation, biochemical, small-molecule microarray, Alexa647 label, 635/667 nm fluorescence (AID 1118); settings: BSA-A647 binding, fluorescence 635 nm, higher = more signal;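 also: score merges 667 nm emission intensity and signal-to-noise per printed compound spot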
Albumin (Bos taurus), sequence (P02769 whole entry, looked up): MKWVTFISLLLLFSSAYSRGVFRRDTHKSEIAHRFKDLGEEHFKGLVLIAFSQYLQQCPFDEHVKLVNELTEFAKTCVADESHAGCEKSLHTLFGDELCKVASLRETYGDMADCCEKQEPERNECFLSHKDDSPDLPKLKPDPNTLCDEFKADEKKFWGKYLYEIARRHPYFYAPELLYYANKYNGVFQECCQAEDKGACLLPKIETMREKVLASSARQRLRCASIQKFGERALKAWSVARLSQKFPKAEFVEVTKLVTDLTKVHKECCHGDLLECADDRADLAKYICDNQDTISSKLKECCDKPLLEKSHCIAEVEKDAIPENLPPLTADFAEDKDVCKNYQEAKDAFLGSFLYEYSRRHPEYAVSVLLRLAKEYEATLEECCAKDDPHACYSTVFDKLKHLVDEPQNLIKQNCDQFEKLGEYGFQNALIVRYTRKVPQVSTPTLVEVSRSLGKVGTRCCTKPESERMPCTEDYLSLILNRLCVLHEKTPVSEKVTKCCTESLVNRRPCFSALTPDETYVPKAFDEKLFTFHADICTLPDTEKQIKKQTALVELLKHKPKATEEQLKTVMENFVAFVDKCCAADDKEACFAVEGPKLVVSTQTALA

[1] = small-molecule microarray binders of probe aXIP, primary screen, biochemical, NeuroSMM set, 635/667 nm fluorescence (AID 1119); settings: higher = more signal, called active from +8 up or from −8 down;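 also: probe is the protein aXip251-270 applied at 1 µg/mL to compound-printed slides; binding of probe to printed compounds measured as 667 nm fluorescence plus signal to noise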
[2] = small-molecule binders of probe aNOTCH3, primary screen, biochemical, small-molecule microarray, 635/667 nm fluorescence (AID 1120); settings: higher = more signal;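 also: probe is a biotin-tagged antibody raised against NOTCH3 rather than NOTCH3 protein; score merges spot fluorescence near 667 nm with spot signal to noise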
[3] = small-molecule binders of probe aNOTCH2, primary screen, biochemical, small-molecule microarray, 635/667 nm fluorescence (AID 1121); settings: higher = more signal;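 also: score merges feature fluorescence read at 667 nm with its signal to noise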
[4] = target: Carbonic anhydrase 2 (Homo sapiens) (UniProt P00918); test: CAII small-molecule binders, profiling panel, biochemical, small-molecule microarray, Alexa647-labelled CAII (AID 1122); settings: CAII-A647 binding fluorescence, higher = more signal
[5] = COS7 lysate on small-molecule microarray, probe aHis, 635 nm (AID 1123); settings: COS7 cell lysate, fluorescence, higher = more signal;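 also: z-score combines 667nm fluorescence intensity with signal-to-noise per printed compound spot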
[6] = compound binding in COS7 lysate, probe aLAP1, primary screen, cell lysate, small-molecule microarray (AID 1124); settings: probe aLAP1, fluorescence, higher = more signal;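 also: lysate comes from COS7 cells expressing LAP1 and is applied at 0.3 µg/mL; score merges spot fluorescence near 667 nm with signal-to-noise over triplicate slides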
Sam68 (KHDRBS1) = test: Sam68 small-molecule binders, primary screen, biochemical, small-molecule microarray, 635 nm fluorescence (AID 1125); settings: small-molecule microarray binding, higher = more signal;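 also: score merges 667 nm channel intensity with signal to noise over triplicate slides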
[7] = tested on: Chordin-like protein 2 (CHRDL2); test: CHRDL2 small-molecule binders, primary screen, biochemical, small-molecule microarray, 635 nm fluorescence (AID 1126); settings: small-molecule microarray binding, fluorescence 635 nm; higher = more signal;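 also: printed compound slides probed with Chrdl2 protein at 4 µg/mL for 1 h at 4 C; score merges 667 nm emission intensity with signal to noise over three replicate slides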
[8] = target: Concanavalin-A (Canavalia ensiformis) (UniProt P02866); test: ConA small-molecule binders, primary screen, artefact control for SMM control protein annotation, biochemical, small-molecule microarray, Alexa647 label, 635 nm (AID 1127); settings: ConA-A647 binding fluorescence, higher = more signal;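 also: z combines 667 nm emission intensity with signal-to-noise across three replicate slides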
Concanavalin-A (Canavalia ensiformis), sequence (P02866 whole entry, looked up): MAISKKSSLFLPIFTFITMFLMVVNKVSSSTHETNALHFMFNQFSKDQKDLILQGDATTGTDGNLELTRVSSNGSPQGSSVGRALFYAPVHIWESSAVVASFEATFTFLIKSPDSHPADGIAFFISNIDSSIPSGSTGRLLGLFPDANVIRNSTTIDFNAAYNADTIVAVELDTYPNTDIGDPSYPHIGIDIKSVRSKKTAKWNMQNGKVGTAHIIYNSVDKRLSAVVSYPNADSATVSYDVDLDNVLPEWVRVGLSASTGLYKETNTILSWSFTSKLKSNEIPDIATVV

[9] = anti-His antibody binders, primary screen, artefact control for SMM control protein annotation, biochemical, small-molecule microarray, 635 nm fluorescence (AID 1128); settings: anti-His Alexa647 antibody binding, higher = more signal;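 also: score merges feature fluorescence with signal-to-noise for each printed compound spot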
[10] = tested on: Human papillomavirus type 1a E7 protein (residues 1-88); test: HPV1a E7 small-molecule binders, primary screen, biochemical, small-molecule microarray, residues 1-88, 635 nm (AID 1129); settings: small-molecule microarray binding, fluorescence 635 nm; higher = more signal
[11] = target: Focal adhesion kinase 1 (Homo sapiens) (UniProt Q05397); test: small-molecule microarray binders of FAK, primary screen, biochemical, 635/667 nm fluorescence, BSA, DTT (AID 1130); settings: PTK2 binding, 635 nm fluorescence, higher = more signal;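 also: composite of spot emission at 667 nm and signal to noise over triplicate slides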
Focal adhesion kinase 1 (Homo sapiens), sequence (Q05397 whole entry, looked up): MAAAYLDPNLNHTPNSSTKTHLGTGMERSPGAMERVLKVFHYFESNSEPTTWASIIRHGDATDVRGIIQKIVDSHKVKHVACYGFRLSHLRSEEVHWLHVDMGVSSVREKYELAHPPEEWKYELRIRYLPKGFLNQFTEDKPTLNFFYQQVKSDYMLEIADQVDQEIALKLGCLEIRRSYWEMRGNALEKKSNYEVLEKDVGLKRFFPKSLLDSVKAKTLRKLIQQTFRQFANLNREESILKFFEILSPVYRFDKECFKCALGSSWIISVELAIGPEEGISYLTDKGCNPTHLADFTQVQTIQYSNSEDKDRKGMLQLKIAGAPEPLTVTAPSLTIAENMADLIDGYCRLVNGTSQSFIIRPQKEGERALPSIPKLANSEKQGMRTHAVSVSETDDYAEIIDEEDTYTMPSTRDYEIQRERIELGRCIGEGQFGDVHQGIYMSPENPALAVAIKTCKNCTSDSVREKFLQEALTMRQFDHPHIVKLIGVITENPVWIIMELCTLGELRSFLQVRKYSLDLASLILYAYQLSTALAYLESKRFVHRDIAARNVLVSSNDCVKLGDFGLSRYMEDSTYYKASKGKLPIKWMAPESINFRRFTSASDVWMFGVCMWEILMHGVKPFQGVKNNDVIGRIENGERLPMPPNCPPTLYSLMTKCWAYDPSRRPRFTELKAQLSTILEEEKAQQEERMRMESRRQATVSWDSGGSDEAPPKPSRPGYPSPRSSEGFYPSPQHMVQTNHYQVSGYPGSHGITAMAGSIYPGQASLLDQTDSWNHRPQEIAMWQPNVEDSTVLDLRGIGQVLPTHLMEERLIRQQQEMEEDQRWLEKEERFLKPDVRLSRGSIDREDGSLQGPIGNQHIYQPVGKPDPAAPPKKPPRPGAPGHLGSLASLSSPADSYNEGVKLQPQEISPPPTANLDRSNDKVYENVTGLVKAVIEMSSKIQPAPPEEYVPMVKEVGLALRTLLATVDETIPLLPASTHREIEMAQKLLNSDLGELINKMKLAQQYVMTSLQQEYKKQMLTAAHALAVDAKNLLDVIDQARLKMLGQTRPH

[12] = tested on: Fibrinogen (Alexa647-labelled); test: fibrinogen binders on compound microarrays, profiling panel, artefact control for SMM control-protein annotation, biochemical, small-molecule microarray, 635/667 nm fluorescence (AID 1131); settings: fibrinogen-A647 binding fluorescence, higher = more signal;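 also: z-score merges 667 nm fluorescence with per-spot signal-to-noise over triplicate slides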
[13] = target: Follistatin (Homo sapiens) (UniProt P19883); test: follistatin binders on small-molecule microarrays, primary screen, biochemical, small-molecule microarray, 635/667 nm fluorescence (AID 1132); settings: FST binding, 635 nm fluorescence, higher = more signal
Follistatin (Homo sapiens), sequence (P19883 whole entry, looked up): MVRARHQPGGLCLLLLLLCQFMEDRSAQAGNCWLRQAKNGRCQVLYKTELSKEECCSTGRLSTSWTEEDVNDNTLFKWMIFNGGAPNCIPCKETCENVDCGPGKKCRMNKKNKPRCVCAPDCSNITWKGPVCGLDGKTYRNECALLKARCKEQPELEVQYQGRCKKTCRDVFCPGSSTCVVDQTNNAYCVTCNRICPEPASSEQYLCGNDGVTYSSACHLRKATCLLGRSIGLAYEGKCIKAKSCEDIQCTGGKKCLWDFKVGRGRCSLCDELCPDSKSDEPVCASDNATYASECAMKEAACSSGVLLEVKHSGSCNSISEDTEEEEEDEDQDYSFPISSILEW

[14] = target: Fibroblast growth factor 2 (Homo sapiens) (UniProt P09038); test: FGF2 binders on small-molecule microarrays, primary screen, biochemical, small-molecule microarray, 635/667 nm fluorescence (AID 1133); settings: small-molecule microarray binding, FGF2, fluorescence 635/667; higher = more signal
Fibroblast growth factor 2 (Homo sapiens), sequence (P09038 whole entry, looked up): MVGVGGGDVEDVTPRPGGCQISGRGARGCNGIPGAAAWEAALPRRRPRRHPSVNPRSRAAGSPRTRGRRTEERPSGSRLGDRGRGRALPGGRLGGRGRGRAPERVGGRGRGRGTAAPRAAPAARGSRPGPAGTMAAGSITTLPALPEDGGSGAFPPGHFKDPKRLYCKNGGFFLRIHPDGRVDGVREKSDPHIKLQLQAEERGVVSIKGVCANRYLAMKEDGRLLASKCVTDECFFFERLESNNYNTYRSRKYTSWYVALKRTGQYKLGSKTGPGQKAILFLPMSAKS

[15] = mitochondrial membrane potential change in A549 cells, profiling panel, cell-based, JC-1 fluorescence, basal, 24 h, 100 nL (AID 1138); settings: higher = more signal;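 also: A549 lung adenocarcinoma cells under basal conditions with no added stimulus; test concentration not given here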
Lefty1 = Lefty1 binders on small-molecule microarrays, primary screen, biochemical, small-molecule microarray, 635/667 nm fluorescence (AID 1139); settings: small-molecule microarray binding, fluorescence 635/667; higher = more signal
[16] = tested on: wheat germ agglutinin (Triticum aestivum), Alexa647-labelled; test: wheat germ agglutinin binders on compound microarrays, profiling panel, artefact control for SMM control-protein annotation, biochemical, small-molecule microarray, 635/667 nm fluorescence (AID 1140); settings: WGA-A647 binding, 635 nm fluorescence, higher = more signal;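 also: score merges 667 nm feature emission with signal to noise over triplicate slides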
[17] = target: Luciferin 4-monooxygenase (Photinus pyralis) (UniProt P08659); test: firefly luciferase enzyme inhibitors, primary screen, biochemical, luminescence, purified enzyme, 2006 set (AID 1141); settings: SteadyGlo luminescence, 30 min, higher = more signal, called active from +8 up or from −8 down;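 also: cell-free assay with purified firefly luciferase at 100 ng per well in PBS; test concentration not given here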
Luciferin 4-monooxygenase (Photinus pyralis), sequence (P08659 whole entry, looked up): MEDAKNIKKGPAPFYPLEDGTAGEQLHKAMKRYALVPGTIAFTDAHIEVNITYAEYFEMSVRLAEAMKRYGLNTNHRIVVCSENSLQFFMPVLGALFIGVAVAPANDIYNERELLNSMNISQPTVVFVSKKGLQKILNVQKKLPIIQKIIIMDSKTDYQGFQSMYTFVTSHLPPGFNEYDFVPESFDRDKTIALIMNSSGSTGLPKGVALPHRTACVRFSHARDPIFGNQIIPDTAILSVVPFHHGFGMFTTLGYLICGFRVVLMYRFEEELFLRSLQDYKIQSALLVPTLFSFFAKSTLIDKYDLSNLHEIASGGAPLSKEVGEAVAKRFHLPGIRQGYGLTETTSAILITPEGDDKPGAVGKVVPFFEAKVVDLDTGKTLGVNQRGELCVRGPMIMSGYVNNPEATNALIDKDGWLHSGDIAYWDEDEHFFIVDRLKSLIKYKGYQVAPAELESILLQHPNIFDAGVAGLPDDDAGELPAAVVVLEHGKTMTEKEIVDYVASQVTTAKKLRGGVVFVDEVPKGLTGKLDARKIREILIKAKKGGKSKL

SMILES | composite z-score (Albumin (Bos taurus)) | composite Z-score [1] | composite z-score [2] | composite z-score [3] | composite z-score [4] | composite z-score [5] | composite z-score [6] | composite z-score (Sam68 (KHDRBS1)) | composite z-score [7] | composite z-score [8] | composite z-score [9] | composite z-score [10] | composite z-score [11] | composite z-score [12] | composite z-score [13] | composite z-score [14] | z-score [15] | composite z-score (Lefty1) | composite z-score [16] | z-score [17]
CO[C@H]1COC(=O)[C@H](C)COC(=O)[C@H](C)NC(=O)CC=C[C@H]1C | -0.642 | 1.19 (inactive) | -0.131 | -0.0051 | 0.0006 | -0.429 | 0.352 | 1.04 | 1.44 | -0.581 | 0.0849 | -0.375 | -0.315 | -1.01 | 1.41 | 1.43 | 0.763 | 1.36 | -0.729 | -0.403 (inactive)
CCOC(=O)CCN1C(=O)[C@H]2[C@H]3[C@H](O)[C@H](O)CC(=NOCC(C)C)[C@@H]3CC[C@H]2C1=O | -0.0235 | 0.544 (inactive) | -0.0693 | -0.186 | -0.52 | -0.934 | -0.412 | -0.0659 | 1.45 | -1.16 | -0.957 | -0.263 | -0.286 | -0.586 | 0.91 | 1.14 | -0.478 | 0.929 | 0.0456 | 0.826 (inactive)
O=C1CCCC=C1C(O)COCc1ccccc1 (stereo not given) | 0.411 | 0.16 (inactive) | -0.154 | -0.157 | -0.213 | 0.428 | 0.08 | -1.01 | -0.137 | 0.999 | 0.195 | -1.33 | 0.0944 | 0.772 | 0.124 | 0.236 | -0.68 | 0.295 | -0.0439 | 0.345 (inactive)
C[C@H]1CC[C@@H](C(=O)O)N[C@@H]1c1cccc(N2CCCC2=O)c1 | -0.0315 | -0.38 (inactive) | -0.173 | -0.14 | -0.192 | -0.101 | -0.127 | 0.0706 | 0.456 | 0.116 | -0.0817 | 0.675 | -0.0555 | 0.25 | 0.412 | 0.229 | 1.21 | 0.132 | -0.368 | -1.21 (inactive)
COc1ccc(COC(=O)NN=C2C[C@@H](O)[C@@H](O)[C@@H]3[C@@H]4C(=O)N(C[C@@H]5CCCO5)C(=O)[C@@H]4CC[C@@H]23)cc1 | 0.0566 | 0.58 (inactive) | -0.128 | -0.0832 | 0.234 | 0.727 | 0.824 | 0.78 | 0.508 | 0.327 | 0.365 | 0.275 | -0.2 | 0.953 | 0.0253 | 0.104 | 0.883 | 0.0359 | 0.627 | 0.181 (inactive)
CCOC(=O)[C@H](Cc1ccccc1)NC(=O)CCC1CC(OC(=O)NCc2cccc3ccccc23)CC2(CCCC(COC(=O)NCCc3ccccc3OC)O2)O1 (stereo not given in full) | 0.49 | -0.564 (inactive) | 0.121 | -0.126 | 0.224 | 0.474 | -0.114 | 1.19 | 0.241 | 0.879 | 0.704 | 0.79 | 0.201 | 0.287 | 0.798 | 0.793 | -0.538 | 0.99 | 0.404 | 0.821 (inactive)
CC(CCN1CCCCc2nc(C)c(C)cc21)=NO[C@@H](C)c1cc(-c2c(C)cc(C)cc2C)no1 | 0.335 | -0.0861 (inactive) | -0.231 | -0.0904 | -0.079 | -0.257 | 0.197 | -1.33 | -0.734 | -1.84 | -0.335 | -0.384 | 0.0796 | -0.317 | -0.673 | -0.682 | 1.91 | -0.315 | -0.547 | -1.49 (inactive)
O=C1[C@H]2[C@H]3[C@H](O)[C@H](O)CC(=NO[C@@H]4O[C@H](CO)[C@@H](O)[C@H](O)[C@H]4O)[C@H]3CC[C@H]2C(=O)N1C[C@@H]1CCCO1 | -0.011 | 0.274 (inactive) | -0.136 | -0.0101 | -0.408 | -0.686 | 0.041 | 0.155 | 0.109 | -0.391 | -0.0286 | -0.178 | -0.159 | 0.333 | -0.438 | 0.182 | -0.222 | 0.0013 | -0.442 | 0.569 (inactive)
CC(=O)OC[C@H]1O[C@H](C#CCC2CCCCC2)C=C[C@@H]1OC(C)=O | 0.718 | -0.106 (inactive) | -0.154 | -0.0632 | 0.494 | 0.853 | 0.53 | 0.953 | 0.32 | 1.04 | 0.502 | 0.916 | -0.146 | 0.672 | 0.675 | 0.339 | 0.587 | 0.513 | 0.371 | -2.68 (inactive)
CC#CCOCCC=C1c2ccccc2[C@@H](OC)[C@@H]1C | 0.556 | 0.549 (inactive) | -0.128 | -0.101 | 0.336 | -0.336 | -0.0059 | 0.151 | 0.337 | -0.515 | 1.79 | -0.0931 | -0.0029 | 0.329 | 0.331 | 0.412 | -0.198 | 1.24 | 0.725 | -0.693 (inactive)
CO[C@@H]1COC(=O)[C@@H]2CCCN2C(=O)[C@@H](C)COC(=O)CCC[C@H]1C | 0.379 | 0.305 (inactive) | 0.109 | -0.16 | -0.126 | 0.0072 | 0.557 | 1.27 | 0.438 | -0.0031 | 0.176 | 0.0997 | 0.154 | 0.482 | 0.529 | 0.264 | -0.601 | 0.486 | 0.2 | 0.173 (inactive)
